The panel holds about 83,000 compounds, 20% with a hit somewhere; the sample as a whole holds those more often.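 Testing used 96-well plates and a 48-hour single-concentration exposure. Example: -40 means 40% of the starting cells died.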 Values without a mark were called inactive. Active and inactive are the calls of the source. How the source made its calls: active means growth percent below 10; inactive means the rest.

Test systems include HCT-15 colon; HT29 colon; SNB-75 CNS; SNB-19 CNS; U251 CNS; PC-3 prostate; SK-MEL-5 melanoma; UACC-62 melanoma; LOX IMVI melanoma; SK-MEL-28 melanoma; SK-MEL-2 melanoma; EKVX NSCLC; SN12C renal; UO-31 renal; TK-10 renal; ACHN renal; CAKI-1 renal; A498 renal; CCRF-CEM leukemia; MOLT-4 leukemia.
What all share (test): NCI-60 one-dose screen, 48 h (100 = growth as untreated, 0 = no growth, -100 = all killed)
What all share (settings): 10 µM unless noted

In the case of `COc1ccc(/C=C/C(=O)c2cc3c(N)c(C(=O)Nc4ccccc4C)sc3nc2C)cc1`, the growth was 15.2% in the assay on HCT-15 colon; -27.6% (active) in the assay with HT29 colon; -0.543% (active) in the assay on SNB-75 CNS; 6.45% (active) with SNB-19 CNS; 9.39% (active) in the assay on U251 CNS; 25% in the assay with PC-3 prostate. The growth with SK-MEL-5 melanoma is 17.7%; in the assay with UACC-62 melanoma it was 16.9%; in the assay on LOX IMVI melanoma, 18.7%; with SK-MEL-28 melanoma it was 51.3%; in the assay with SK-MEL-2 melanoma, 14.5%; in the assay with EKVX NSCLC, 43.3%. Moreover, the growth is 26.4% in the assay on SN12C renal; 40.4% in the assay on UO-31 renal; 32% in the assay on TK-10 renal; 38.7% in the assay on ACHN renal; 23.3% in the assay on CAKI-1 renal; 16.7% in the assay with A498 renal. Also, the growth is 16.4% in the assay on CCRF-CEM leukemia and 27.6% with MOLT-4 leukemia.
As for `CCN1C(=S)N(CC)C2C1NC(=S)N2/N=C/C=C/c1ccccc1OC` (stereo not given), the growth with HCT-15 colon is 14.9%; in the assay with HT29 colon, 2.78% (active); with SNB-75 CNS, -5.85% (active); with SNB-19 CNS, 26.5%; in the assay with U251 CNS, 13.1%; in the assay with PC-3 prostate it was 33%. The growth with SK-MEL-5 melanoma is 17.3%; in the assay with UACC-62 melanoma, 23.5%; in the assay on LOX IMVI melanoma, 19%; in the assay with SK-MEL-28 melanoma it was 54.5%; in the assay on SK-MEL-2 melanoma it was 46.7%; in the assay with EKVX NSCLC, 49.3%. The growth with SN12C renal was 28.5%; in the assay with UO-31 renal, 43.5%; with TK-10 renal it was 71.4%; in the assay on ACHN renal it was 33.7%; in the assay on CAKI-1 renal, 34.1%; with A498 renal it was 16.3%. For the same molecule, the growth is 12.2% with CCRF-CEM leukemia and 17.7% in the assay with MOLT-4 leukemia.
Take `COc1ccc(/C=C/C(=O)c2ccc(NC(=O)CSc3nnc(-c4cc(-c5ccccc5)nc5ccccc45)n3-c3ccccc3)cc2)cc1`: the growth in the assay with HCT-15 colon is 92.5%; with HT29 colon, 98.1%; in the assay with SNB-75 CNS, 100%; in the assay with SNB-19 CNS, 101%; with U251 CNS, 102%; with PC-3 prostate it was 89.9%. In addition, the growth with SK-MEL-5 melanoma is 97.5%; in the assay on UACC-62 melanoma it was 87.3%; with LOX IMVI melanoma, 96.5%; with SK-MEL-28 melanoma it was 98.4%; in the assay with SK-MEL-2 melanoma, 107%; in the assay on EKVX NSCLC, 98%. In addition, the growth in the assay on SN12C renal was 92.7%; with UO-31 renal it was 100%; with TK-10 renal it was 112%; with ACHN renal it was 95.7%; in the assay on CAKI-1 renal it was 90%; in the assay with A498 renal it was 85.3%. The growth with CCRF-CEM leukemia is 88.3%; in the assay on MOLT-4 leukemia, 80.2%.
Turning to `C=CCOC(=O)C1=C(C)NC(=O)NC1c1c(Cl)n(C)c2ccccc12` (stereo not given), the growth was 99.8% in the assay with HCT-15 colon; 110% in the assay with HT29 colon; 97.8% in the assay on SNB-75 CNS; 94% with SNB-19 CNS; 96.3% in the assay on U251 CNS; 89.2% in the assay with PC-3 prostate. Also, the growth with SK-MEL-5 melanoma is 102%; in the assay on UACC-62 melanoma, 90.3%; in the assay on LOX IMVI melanoma it was 102%; in the assay with SK-MEL-28 melanoma, 99.6%; in the assay on SK-MEL-2 melanoma, 112%; in the assay on EKVX NSCLC, 98.2%. Besides, the growth in the assay with SN12C renal was 96.9%; with UO-31 renal it was 80.9%; in the assay with TK-10 renal, 102%; in the assay with ACHN renal, 99.7%; in the assay with CAKI-1 renal it was 94.3%; in the assay on A498 renal, 101%. The growth with CCRF-CEM leukemia is -49.5% (active); in the assay on MOLT-4 leukemia it was 98.5%.
For `CC(C)[C@@]12C[C@@H](OC(=O)COC(=O)c3ccccc3)[C@@](C)(O1)[C@@H]1CC[C@@H](C)[C@H]1[C@@H]2OC(=O)/C=C/c1ccccc1`, the growth with HCT-15 colon is 92.5%; with HT29 colon it was 89.9%; in the assay on SNB-75 CNS, 72.6%; in the assay on SNB-19 CNS, 84.5%; in the assay on U251 CNS, 84%; with PC-3 prostate, 74.2%. Further, the growth in the assay with SK-MEL-5 melanoma is 90.7%; in the assay with UACC-62 melanoma, 83.2%; with LOX IMVI melanoma it was 89.1%; in the assay on SK-MEL-28 melanoma, 107%; in the assay with SK-MEL-2 melanoma, 103%; in the assay with EKVX NSCLC, 81.8%. For the same molecule, the growth with SN12C renal is 31%; in the assay on UO-31 renal it was -78.1% (active); in the assay with TK-10 renal, 88.9%; in the assay with ACHN renal, -13.4% (active); in the assay on CAKI-1 renal it was 5.14% (active); in the assay with A498 renal, -76.6% (active). Moreover, the growth in the assay on CCRF-CEM leukemia is 87%; in the assay on MOLT-4 leukemia, 80.8%.
Regarding `Oc1c(CN2CCCC2)cc(COCc2ccccc2)c2cccnc12`, the growth is 11.3% in the assay on HCT-15 colon; 74.4% in the assay on HT29 colon; 44.9% with SNB-75 CNS; 25.5% with SNB-19 CNS; 1.08% (active) with U251 CNS; 24.9% in the assay with PC-3 prostate. Also, the growth with SK-MEL-5 melanoma is -11.1% (active); in the assay with UACC-62 melanoma it was -19.9% (active); in the assay on LOX IMVI melanoma, 2.6% (active); with SK-MEL-28 melanoma, 31%; with SK-MEL-2 melanoma, 19.2%; in the assay on EKVX NSCLC, 31.7%. In addition, the growth in the assay with SN12C renal was 27.9%; with UO-31 renal, -1.58% (active); in the assay with TK-10 renal, 10.7%; in the assay on ACHN renal it was 6.14% (active); in the assay with CAKI-1 renal it was 10.5%; in the assay on A498 renal, 19.3%. The growth in the assay with CCRF-CEM leukemia is 6.37% (active); with MOLT-4 leukemia it was 9.79% (active).
With `CCCCc1oc2ccccc2c1C(=O)c1ccc(O)cc1`, the growth in the assay on HCT-15 colon was 81.6%; in the assay on HT29 colon, 103%; in the assay on SNB-75 CNS, 62.4%; in the assay with SNB-19 CNS, 91.1%; in the assay on U251 CNS, 85.8%; in the assay on PC-3 prostate, 73%. Besides, the growth was 82.6% with SK-MEL-5 melanoma; 69.1% in the assay on UACC-62 melanoma; 82.7% with LOX IMVI melanoma; 116% with SK-MEL-28 melanoma; 99.8% in the assay with SK-MEL-2 melanoma; 92.3% with EKVX NSCLC. Also, the growth in the assay on SN12C renal is 71.2%; with UO-31 renal, 78.3%; in the assay on TK-10 renal it was 101%; with ACHN renal, 88.8%; in the assay on CAKI-1 renal, 68.4%; with A498 renal, 90.9%. Moreover, the growth is 51.9% in the assay with CCRF-CEM leukemia and 59.7% with MOLT-4 leukemia.
As to `CC1CN=C(c2cccc(-c3ccc(-c4ccccc4)o3)c2)N1` (stereo not given), the growth in the assay on HCT-15 colon is -57.5% (active); in the assay on HT29 colon it was -43.6% (active); with SNB-75 CNS, 58.7%; in the assay on SNB-19 CNS, 25.8%; in the assay with U251 CNS it was -24.3% (active); in the assay with PC-3 prostate, 11.2%. Also, the growth in the assay on SK-MEL-5 melanoma is -93.3% (active); in the assay on UACC-62 melanoma it was -62.2% (active); in the assay on LOX IMVI melanoma, -85.7% (active); in the assay with SK-MEL-28 melanoma, -76.3% (active); in the assay on SK-MEL-2 melanoma it was -69.7% (active); in the assay on EKVX NSCLC it was 37.2%. Also, the growth in the assay with SN12C renal was 32.2%; in the assay on UO-31 renal, -0.664% (active); in the assay on TK-10 renal it was 30.1%; in the assay with ACHN renal, -21.8% (active); in the assay on CAKI-1 renal, 5.69% (active); in the assay with A498 renal it was 25.7%. Also, the growth in the assay with CCRF-CEM leukemia is -13.4% (active); with MOLT-4 leukemia it was -16.5% (active).

The record behind these values is PubChem BioAssay (NCI).
